From the antibiotic and cytotoxicity screens of Wong et al. (2023)
The whole screen tested about 39,000 compounds, of which about 3,300 (8.5%) were called active. The sample holds actives, similar compounds and a random draw of the others, so the mix is not that of the screen.

Tested on: HepG2
Assay: cytotoxicity call (relative viability < 0.9)
Settings: 10 µM

Structure (SMILES) | cytotoxicity call
COCC#Cc1ccc2c(c1)O[C@H](CN(C)C(=O)Nc1ccccc1F)[C@H](C)CN([C@@H](C)CO)S2(=O)=O | inactive
CCCN(C)C[C@@H]1OCCCC[C@@H](C)Oc2ccc(NC(=O)C3CCCCC3)cc2C(=O)N([C@@H](C)CO)C[C@@H]1C | inactive
COC(=O)C[C@H]1O[C@]2(C(=O)N(Cc3ccccc3)c3ccc(I)cc32)[C@@H](C)[C@@H]1[Si](C)(C)c1ccc(OC)cc1 | inactive
Cc1cccc(CN(C)C[C@@H]2Oc3ncc(-c4cccc(C(F)(F)F)c4)cc3C(=O)N([C@H](C)CO)C[C@@H]2C)c1 | inactive
COc1ccc(S(=O)(=O)N[C@@H]2CC[C@@H](CC(=O)N3CCC(Cc4ccccc4)CC3)O[C@H]2CO)cc1 | inactive
C[C@@H]1CN([C@@H](C)CO)S(=O)(=O)c2ccc(C#Cc3ccccc3F)cc2O[C@@H]1CN(C)CC1CC1 | inactive
CCC(=O)Nc1ccc2c(c1)C(=O)N(C)C[C@@H](OC)[C@@H](C)CN(C(=O)CN1CCOCC1)[C@@H](C)CO2 | inactive
COc1ccc(CN(C)C[C@@H]2Oc3ccc(NC(=O)Nc4ccc(C(F)(F)F)cc4)cc3C(=O)N([C@H](C)CO)C[C@@H]2C)cc1 | active
CO[C@H]1O[C@H](CO)[C@@H](OC(=O)Nc2ccc3c(c2)OCO3)[C@@H]2OC(=O)[C@H](Cc3cccc(Br)c3)C/C=C/C[C@@H](Cc3cccc(Br)c3)C(=O)O[C@@H]12 | inactive
COc1ccc(S(=O)(=O)Nc2ccc3c(c2)C(=O)N([C@H](C)CO)C[C@@H](C)[C@H](CN(C)Cc2ccc(C(F)(F)F)cc2)OCCCC[C@@H](C)O3)cc1 | active
C[C@H]1CN([C@@H](C)CO)S(=O)(=O)c2ccc(-c3cccc(C#N)c3)cc2O[C@@H]1CN(C)C(=O)c1ccncc1 | inactive
Clc1ccc(Cn2cccc2)cn1 | inactive
C[C@H](CO)N1C[C@H](C)[C@H](CN(C)S(=O)(=O)c2cccs2)Oc2ccc(NC(=O)Nc3cccc4ccccc34)cc2CC1=O | inactive
CC(=O)N[C@H]1C/C=C/C[C@@H](CC(=O)NCc2ccc(Cl)cc2)C(=O)NC[C@@H](c2ccccc2)OC1=O | inactive
CNC(=O)C[C@@H]1CC[C@@H]2[C@H](COC[C@H](O)CN2C(=O)c2ccc3c(c2)OCO3)O1 | inactive
CC(=O)N[C@H]1[C@H]([C@H](O)[C@H](O)CO)OC(C(=O)O)=C[C@@H]1NC(=N)N | inactive

Structure (SMILES) | cytotoxicity call
C[C@@H]1CN([C@@H](C)CO)C(=O)c2cc(NC(=O)c3ccncc3)ccc2O[C@@H]1CN(C)S(=O)(=O)c1cccs1 | inactive
C[C@@H]1CN([C@@H](C)CO)C(=O)c2cc(C3=CCCC3)cnc2O[C@@H]1CN(C)C(=O)Nc1ccc(C(F)(F)F)cc1 | inactive
C[C@@H]1CN([C@@H](C)CO)C(=O)c2cc(NS(=O)(=O)c3ccc(F)cc3)ccc2O[C@@H](C)CCCCO[C@@H]1CN(C)S(=O)(=O)c1ccc(Cl)cc1 | inactive
C[C@H](CO)N1C[C@H](C)[C@H](CN(C)C(=O)Nc2ccc(F)cc2)Oc2c(NC(=O)Nc3ccc(C(F)(F)F)cc3)cccc2C1=O | active
C[C@@H]1CCCCO[C@H](CN(C)CC2CCCCC2)[C@H](C)CN([C@@H](C)CO)C(=O)c2cc(NC(=O)Nc3ccc(C(F)(F)F)cc3)ccc2O1 | active
C[C@H]1CN([C@@H](C)CO)C(=O)c2cccc(NC(=O)C3CC3)c2O[C@H]1CN(C)S(=O)(=O)c1ccccc1 | inactive
C[C@@H]1CN([C@H](C)CO)C(=O)CCCn2cc(nn2)CO[C@@H]1CN(C)C(=O)C1CC1 | inactive
C[C@@H]1CCCCO[C@H](CN(C)C(=O)NC2CCCCC2)[C@@H](C)CN([C@H](C)CO)C(=O)c2cc(NC(=O)c3ccccc3)ccc2O1 | inactive
O=C(C[C@H]1C[C@H]2c3cc(NC(=O)c4ccc5c(c4)OCO5)ccc3O[C@H]2[C@@H](CO)O1)NCCc1ccccc1 | inactive
Cc1noc(C)c1NC(=O)Nc1ccc2c(c1)C(=O)N([C@H](C)CO)C[C@H](C)[C@H](CN(C)Cc1ccc(Cl)c(Cl)c1)OCCCC[C@H](C)O2 | inactive
C[C@@H]1CN([C@H](C)CO)C(=O)Cc2cc(NC(=O)Nc3ccc(C(F)(F)F)cc3)ccc2O[C@H]1CN(C)S(=O)(=O)c1ccc(Cl)cc1 | inactive
Cc1noc(C)c1NC(=O)N(C)C[C@@H]1Oc2cc(C#CCN(C)C)ccc2S(=O)(=O)N([C@@H](C)CO)C[C@H]1C | inactive
CCCNC(=O)C[C@@H]1CC[C@H]2[C@H](COc3ccc(NC(=O)c4ccc5c(c4)OCO5)cc3C(=O)N2C)O1 | inactive
CC(C)N1CC[C@H](CN(C)Cc2ccc(Oc3ccccc3)cc2)Oc2c(NC(=O)c3ccncc3)cccc2C1=O | inactive
C[C@H](CO)N1C[C@H](C)[C@@H](CN(C)Cc2ccc(C(F)(F)F)cc2)OCCCC[C@H](C)Oc2ccc(NC(=O)NC3CCCCC3)cc2C1=O | active
